Rows were chosen to be rich in hits. Some 1.2% of all compounds tested hit in one or more screens of this group.
Mtb bLac sens: beta-lactam sensitization of Mtb H37Rv | inhibition, % at 25 µM | M. tuberculosis H37Rv growth with meropenem, percent inhibition | 0.27% of 330,000 active; call rule not given here;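 note: growth measured after seven days incubation then overnight dye step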
PfHsp40 yeast: rescue of PfHsp40-mediated yeast toxicity. S. cerevisiae expressing PfHsp40, growth rescue, ATP luminescence. 0.68% of 340,000 active. growth rescue, % at 12.5 µM. AID 504582; in the data active = growth rescue above about 28%, passing the limit was not always enough; inconclusive = no clear call, values can overlap the other calls;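 note: yeast W303a lacking pdr1 and pdr3 grown in galactose medium; growth measured after three days at 30 °C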
BH1578 lux ind: quorum light induction in luxS cqsA deficient V. cholerae. V. cholerae BH1578 lux reporter, luminescence, 6 h. activation, % at 18.7 µM. 0.16% of 350,000 active. AID 588436; in the data active = activation mostly above about 9.7%, no sharp cut-off; inconclusive = no clear call, values can overlap the other calls; inactive = mostly below about 3.7%
Sa RN4220 lethal: kills Staphylococcus aureus RN4220. 0.33% of 330,000 active. inhibition, % (concentration not given with the values). S. aureus RN4220 growth, OD600, 16 h. AID 1259311; in the data active = inhibition above about 85%
Sa ugtP lethal: growth inhibition of S. aureus ugtP deletion strain; S. aureus RN4220 ugtP deletion, OD600 growth, 16 h; growth inhibition, % (concentration not given with the values); 0.54% of 330,000 active; AID 1259309; in the data active = growth inhibition above about 68%
A number is an active result.

CCn1cc(C(=O)O)c(=O)c2cc(Br)ccc21 was read as Mtb bLac sens inactive, PfHsp40 yeast 32.9, Sa RN4220 lethal inactive and Sa ugtP lethal inactive.
Cc1cc(C(=O)NN=Cc2ccc([N+](=O)[O-])s2)n[nH]1 was read as Sa RN4220 lethal 100.2 and Sa ugtP lethal 97.7.
N#C/C(=C\c1ccc(O)c([N+](=O)[O-])c1)c1nc2ccccc2s1 was read as PfHsp40 yeast inactive and BH1578 lux ind inactive.
For O=C(CC1CCCCC1)NCC1CCCO1 (stereo unspecified) the results were Mtb bLac sens inactive, PfHsp40 yeast inactive, BH1578 lux ind 17, Sa RN4220 lethal inactive and Sa ugtP lethal inactive.
For CC(=O)CC(O)CC(=O)C1OC(=O)CCCCCCCCc2ccccc21 (stereo unspecified) the results were Sa RN4220 lethal inactive and Sa ugtP lethal inactive.
Screening C#CCOCCOCCOCCNc1nc(N2CCN(C(=O)C(C(C)O)n3cc(CCCCN)nn3)CC2)nc(N2CCN(C(=O)C(C(C)CC)n3cc(CCCCN)nn3)CC2)n1 (stereo unspecified) returned Sa RN4220 lethal inactive and Sa ugtP lethal inactive.
Screening O=C1c2cccc(Cl)c2C(=O)c2c1cccc2N1CCCC1 returned Mtb bLac sens inactive, PfHsp40 yeast 381, BH1578 lux ind inactive, Sa RN4220 lethal inactive and Sa ugtP lethal inactive.
`CC(CCC(C)C(C)(C)C)[C@@H]1CC[C@H]2C3C[C@H](OS(O)(=S)=S)[C@H]4C[C@H](OS(O)(=S)=S)[C@@H](OS(O)(=S)=S)C[C@]4(C)[C@H]3CC[C@]12C` (stereo partly specified) (tested in a mixture with another compound) gave Mtb bLac sens inactive, PfHsp40 yeast 104.1 and BH1578 lux ind inactive.
For N#Cc1c(NC(=O)c2ccccc2)sc2c1CCCCC2 the results were Mtb bLac sens inactive, PfHsp40 yeast inactive, BH1578 lux ind inactive, Sa RN4220 lethal inactive and Sa ugtP lethal inactive.
`Cc1ccc(C(=O)NCCNC(=O)c2ccco2)cc1C` gave Mtb bLac sens inactive, PfHsp40 yeast inactive, BH1578 lux ind inactive, Sa RN4220 lethal inactive and Sa ugtP lethal inactive.
`CC(CCC(=O)NN)C1CCC2C3CCC4CC(O)CCC4(C)C3CCC12C` (stereo unspecified) gave PfHsp40 yeast inactive.
`Cn1cccc1C(=O)NS(=O)(=O)c1ccccc1Cl` gave Mtb bLac sens inactive, PfHsp40 yeast 86, BH1578 lux ind inactive, Sa RN4220 lethal inactive and Sa ugtP lethal inactive.
For Cc1c(CCOC(=O)CC23CC4CC(CC(C4)C2)C3)sc[n+]1Cc1ccccc1 the results were Mtb bLac sens inactive, PfHsp40 yeast inactive, BH1578 lux ind inactive, Sa RN4220 lethal inactive and Sa ugtP lethal 100.
Screening Cc1ccc(-c2cc3ccccc3nc2N2CCOCC2)cc1 returned Mtb bLac sens inactive, PfHsp40 yeast inactive, BH1578 lux ind inactive, Sa RN4220 lethal inactive and Sa ugtP lethal 91.2.
Screening CC(NC(=S)NC1CCC(C(C)(C)C)CC1)c1ccccc1 (stereo unspecified) returned Mtb bLac sens inactive, PfHsp40 yeast 71.3, BH1578 lux ind inactive, Sa RN4220 lethal inactive and Sa ugtP lethal inactive.
Screening COc1ccc(/C=C\C(=O)NCC(=O)NN=Cc2cccc(OC)c2O)cc1 returned Sa RN4220 lethal inactive and Sa ugtP lethal inactive.
Screening CC1CC(C)C(=NNC(N)=O)C(C(O)CC2CCC(=O)NC2=O)C1 (stereo unspecified) returned PfHsp40 yeast 33, BH1578 lux ind inactive, Sa RN4220 lethal inactive and Sa ugtP lethal inactive.
For COc1ccc(C2CC(=O)C=C(c3ccc(Cl)c(Cl)c3)C2)cc1 (stereo unspecified) the results were Sa RN4220 lethal inactive and Sa ugtP lethal inactive.
Screening CC1OC(OC2CC[C@@]3(C)C(CC[C@]4(C)C3C=C[C@]35OC[C@@]6(CCC(C)(C)CC63)C(O)C[C@]54C)[C@]2(C)CO)C(O)C(OC2OC(CO)C(O)C(O)C2O)C1O (stereo partly specified) returned Sa RN4220 lethal inactive and Sa ugtP lethal inactive.
For Cc1ccc(O)c(C(=O)CC(=O)c2ccccc2Cl)c1 the results were Mtb bLac sens inactive, PfHsp40 yeast inactive, BH1578 lux ind inactive, Sa RN4220 lethal 100.0 and Sa ugtP lethal 99.5.
`O=C(NC1CCC(=O)N(C(CSc2ccccc2)Cc2ccccc2)CC1)OCc1ccccc1` (stereo unspecified) gave Sa RN4220 lethal inactive and Sa ugtP lethal inactive.
For CCOc1ccc(NC(=O)c2ccc(NC(=O)c3cn4c5c(c(N6CCN(C)CC6)c(F)cc5c3=O)OCC4C)cc2)cc1 (stereo unspecified) the results were PfHsp40 yeast inactive, BH1578 lux ind inactive, Sa RN4220 lethal 98 and Sa ugtP lethal 98.
Screening O=C(c1ccc(CS(=O)Cc2ccc(Cl)cc2)o1)N1CCN(C2CCCCC2)CC1 (stereo unspecified) returned BH1578 lux ind inactive.
COC(=O)c1ccc(C23CC4(C2)C(CN(C)C4c2ccccc2)C3c2ccccc2)cc1 (stereo unspecified) was read as Sa RN4220 lethal inactive and Sa ugtP lethal inactive.
For O=C(NNC(=O)c1ccc2ccccc2c1O)Nc1ccc(F)cc1 the results were Mtb bLac sens inactive, PfHsp40 yeast inactive, BH1578 lux ind inactive, Sa RN4220 lethal inactive and Sa ugtP lethal inactive.
Screening O=C(O)c1cc(NN=C2c3ccccc3-c3ccccc32)ccc1Cl returned Mtb bLac sens inactive, PfHsp40 yeast 138 and BH1578 lux ind inactive.
For N#Cc1c(Cl)nsc1NC(=O)c1ccccc1 the results were Mtb bLac sens inactive, PfHsp40 yeast 217, BH1578 lux ind inactive, Sa RN4220 lethal inactive and Sa ugtP lethal inactive.
`C=C1c2cccc(O)c2C(O)=C2C(=O)[C@]3(O)C(O)=C(C(N)=O)C(=O)[C@@H](N(C)C)[C@@H]3[C@@H](O)[C@H]12` gave Mtb bLac sens inactive, PfHsp40 yeast inactive, BH1578 lux ind inactive, Sa RN4220 lethal 100 and Sa ugtP lethal 99.
O=C(O)CCCC(=O)N1CCN(c2nc(-c3ccccc3Cl)c3cc(Br)ccc3n2)CC1 was read as Mtb bLac sens inactive, PfHsp40 yeast 47.3, BH1578 lux ind inactive, Sa RN4220 lethal inactive and Sa ugtP lethal inactive.
COc1ccc(OC)c(NC(=O)C2=C(C)Nc3ncnn3C2c2cccs2)c1 (stereo unspecified) was read as Mtb bLac sens inactive, PfHsp40 yeast inactive, BH1578 lux ind active, Sa RN4220 lethal inactive and Sa ugtP lethal inactive.
Screening CC1=CCC[C@@H]2[C@@](C)(CC/C(C)=C/C(=O)O)[C@H](C)CC[C@@]12C returned Mtb bLac sens inactive, PfHsp40 yeast 58 and BH1578 lux ind inactive.
`c1ccc(Cc2nn[nH]n2)cc1` gave Mtb bLac sens inactive, PfHsp40 yeast inactive, Sa RN4220 lethal inactive and Sa ugtP lethal inactive.
`CCn1cc(C(=O)O)c(=O)c2cc(F)c(N3CCN(C(=S)NC(=O)c4ccccc4)CC3)cc21` gave Mtb bLac sens inactive, PfHsp40 yeast inactive, BH1578 lux ind inactive, Sa RN4220 lethal 99 and Sa ugtP lethal 99.

Source: PubChem
